Among all 31,000 sequences or so, about 1,400 (4.5%) were called active. The sample as a whole holds a higher share of actives than the screen did. Unmarked numbers belong to inactive results.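 Rule for the calls: active = median seed-adjusted z-score above 1 or below -1; inactive = the rest.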
assay: Novel Modifiers of Survival Motor Neuron (SMN) Protein: Gene Identification via Genome-wide siRNA Screen; details: HEK293T SMN2-luciferase reporter, siRNA knockdown, 72 h; actives lie on both sides;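 note: luminescence tracks full-length SMN protein made from the SMN2 reporter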
In short: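 siRNA screen, 10418 genes ×3 siRNAs; 1 pmol/well, lipid reverse transfection into HEK293T SMN2-luc reporter line. 72 h, 37 °C, 5% CO2; ONE-Glo readout. Data: neg-ctrl normalized, log10, MAD; hit = MAD >1.0 or < -1.0.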

| Sequence | median seed-adjusted z-score |
| --- | --- |
| GAUCAAACCUUGUAUCUCUTT against ARG2 | -0.796 |
| GCCUACAUGUUUCUGCUGATT against RHO | -0.267 |
| CGCUUGGAGAGGCUACAAATT against FXR2 | -0.133 |
| CGGGCAUUCUUAUUAGUCATT against SLC2A2 | -0.498 |
| GCACAAAUCUCAAUAUUCATT against GPSM3 | -0.641 |
| GGCUGAAAACGGAGCACAATT against PCDHB16 | -0.523 |
| GAGCUGAGCUGUCGAUAUATT against SUPT6H | -2.54 (active) |
| AGAUCGACCAGAACGUGGATT against APOA4 | 0.195 |
| CCUCAGAGCUCAAUCAUCUTT against CD5 | 0.0416 |
| UGAAAGGACUGGAGUCCAATT against OLFM1 | -0.103 |
| GAAACAGUGCUAGAUAAAATT against SULT1C2 | 0 |
| CAUCCUGUAUAAGUACUAUTT against RNF216 | -0.246 |
| CAGAGACUGUUAUCCAUUUTT against SLC25A36 | 0.134 |
| CCAUUGCAAUCAACACCAATT against ALOX5 | -0.201 |
| GGACAACAUUUGACACCAATT against APOBEC2 | 0.232 |
| GGAGCACAAUAGAUCUGAATT against SEPX1 | -0.0545 |
| GGACAAAGUCCUAAAGAAATT against MGC21874 | -0.354 |
| CAGUGGAAAUAAUUACGUUTT against MDH1B | -1.13 (active) |
| GGAAGUACAUGAACGCAGUTT against EFTUD1 | -1.39 (active) |
| GAGUUAAGUGAUAAGUAUATT against ZNF639 | 0.182 |
| GAAACUGGACAGUAAGAAATT against HDAC4 | -0.0988 |
| GUUUCGAGAUUGUUGCUAUTT against CCNL1 | -1.26 (active) |

| Sequence | median seed-adjusted z-score |
| --- | --- |
| GGUAAACGAGAUCAACUUUTT against DVL3 | -0.57 |
| AGCUGGUUCACGACAUGAATT against TRIP6 | 1.03 (active) |
| GGAUCUAUCUUAACGACCATT against GAN | -1.07 (active) |
| GGCUGUAACGUGAACAUCATT against DAPK1 | 0.27 |
| GCCUAGAGGAUACCCAAAATT against NPVF | 0.588 |
| GCUCAUGGUUGAUGAUUCUTT against RABGGTA | -0.0601 |
| GAAUCUAUGAGCUUCGAAATT against PSMB5 | -1.37 (active) |
| GUCUCAAUCUAAUAAGGAATT against TTLL1 | 0.322 |
| CCAUGCUGUCUAUAGCCUATT against TRPC5 | -1.14 (active) |
| GGUUGCUAUCAAUACCCUUTT against SLC22A18 | -0.654 |
| GCAUCCCACUACUACAAAUTT against KSR2 | -0.371 |
| CGAGAAAUCCCACAAGCGATT against NOVA2 | 0 |
| GACCAUUCGUACUCCUUGUTT against THAP11 | -1.36 (active) |
| CCACCAAUGUAGUCUAUCATT against PAPSS2 | -0.201 |
| GCUGGACCGUAAAAUUGAATT against PSMC4 | -0.361 |
| GUCACUUCAUGGGCAAGAATT against NMB | 0.746 |
| GCAAGAGAGUCUCAAAUUUTT against EVX1 | 1 (active) |
| UCACCACCGUGUCUAAGAATT against MPO | -0.223 |
| CUAGUUUAAUAAAGAUUCATT against APOE | 0.0321 |
| CACCCACCUCAGAUUGAUATT against MBTPS2 | -0.324 |
| GCCUGUGAAUGUCCGAGAATT against AARSD1 | -0.156 |
| GAAUUGGCCGUUGGGCUUATT against COX8A | -0.0749 |

| Sequence | median seed-adjusted z-score |
| --- | --- |
| GCUUCAUUGUGGACCGGCATT against GALNTL4 | 0 |
| GCAGAUCGAUUUCUCAACATT against ABCA1 | -1.27 (active) |
| CGAUGACUCAGAAAAGCGATT against ARHGEF10 | 0.22 |
| CCAUGUAUCUGAGUGAUCATT against ERC2 | 0.172 |
| GAGCAGGUGUUAUUAUGGATT against CLCN3 | -0.0801 |
| GAAUAGAGGAUAUCCUUGATT against KYNU | 0.00735 |
| GGAUUCUUGUUGGACUAAUTT against RHBDD1 | 0.00277 |
| CGAGGUGACUGGUACAAGATT against NDUFV1 | -0.653 |
| CUCUAACUAUGAUCUCGUUTT against CDS1 | 0.0208 |
| CCUAUGAUCCAACACCAUATT against GMPPA | 0.619 |
| GCGAGUGUCUUGAAGUAUATT against PLAA | -0.192 |
| GGACAUUCGUCAGAUUUAUTT against TEAD1 | 1.31 (active) |
| GGAGAGCUGUUGGUACUUUTT against TAAR9 | -1.07 (active) |
| CUCAAGAACUGUCAAGUAATT against GSK3B | -0.952 |
| AGAUGAUUCUAGAAUCCAATT against STK32B | 0.683 |
| UAAGAACACCGUUACCCAATT against NLGN4X | -0.1 |
| GGCCUUUGGUGAAAACCGUTT against CLDN11 | 0.268 |
| AGUUGGGAUUAAUACUUCATT against CCL7 | 0.23 |
| GAAUGGUCGUGGAUUCACATT against MAPKAPK5 | 0.489 |
| GCUGCUCCCGGAAAUGCAATT against ISOC2 | -0.599 |
| CUGCAGAUCUUGUGACAGATT against IMPA2 | 0.0513 |
| AGGUCAAGCUUAGUGACAATT against ZDHHC8 | 0 |

| Sequence | median seed-adjusted z-score |
| --- | --- |
| GGACAUGUUCUACUCUUCATT against LRP5 | -1 (active) |
| CCAAAACAGUGGAGAGAGATT against BIN3 | 0.16 |
| GCAUUGUGAUCGAGGACAATT against HCN2 | 0 |
| GGACUUCAGGGUUUAACAATT against FOLR1 | -1.31 (active) |
| GACCUUACGAGGUUUCUAATT against TSNAX | 0.514 |
| GCCUCCACGGAAGAUGUAATT against ZNF746 | 0.1 |
| CAAAGUGGAUUCAAAGAUUTT against PRKCH | 0.761 |
| CAGCCAUGAUAAUAAAGCUTT against RARRES2 | -0.125 |
| GAAUUGCUCCUAAUGUCAATT against MYB | 0.307 |
| GGGUCACAGAGGUCGAUAUTT against PDILT | -0.0994 |
| GAGUCACUUCUAAUAAACATT against FOLR2 | -0.0835 |
| AGAUGGAGUUUGAUCCUAATT against POLR2G | -4.19 (active) |
| CGGAUUAUCUUCUAUCUAUTT against SLC6A14 | 0 |
| CAGUUGUACUGGACGGCUATT against PALLD | -0.307 |
| CCCUCGACAGAGUCAGUUUTT against NPC1 | -0.195 |
| GGAUCGGAUGGAUAAGAAUTT against CTTN | -0.314 |
| CAGAGAACCCAUUACAUCATT against HADH | 1.11 (active) |
| GUUCCUUAUUGUUAAGGUATT against PCDHB10 | -0.09 |
| AGAGCUCACUCGUCCCAAUTT against CXCL16 | 0.201 |
| GCCUGGUUUUGGAUACAAATT against LTA4H | -0.742 |
| GCAAUAUGUUUAUCCAUAATT against CSE1L | 0.425 |
| CUCCCUCGGUUAUAAAGAUTT against SLC4A5 | 1.3 (active) |

| Sequence | median seed-adjusted z-score |
| --- | --- |
| GACACCUUCUUAGACGAUATT against AMPD1 | 0.378 |
| GAGAGUAUCGAAACCGUUUTT against GNPTAB | 0.296 |
| GGAUUAGUGAUUAUAUGGATT against NPAS3 | -0.0316 |
| GAAUGAUAUUGUCCAUCGATT against CDKL5 | -0.256 |
| GAUAUUCUCUGUGACGUGATT against BACH2 | 0 |
| GCUUUCCGAUGAUGAGAGATT against LEO1 | 1.2 (active) |
| CUACCAGCAUGUGAUGUUUTT against CH25H | -0.264 |
| GAAUAAGCCGUGUACUGAUTT against CASD1 | 0.202 |
| UGGUCAACUAGAAUACAUATT against RGPD5 | -0.0931 |
| CUAAUAACAGGGUACAGUATT against ZNF238 | -0.491 |
| CUGAUGAUCUACUCAUAUATT against TEKT1 | 0.222 |
| GAGUGGAAGUGUACCAACATT against HCFC1 | 1.47 (active) |
| GAUUGUCUUCGGUCUAUUATT against STAM | 0 |
| GCUAGAGAUUGACCAGAAATT against NUDC | -0.227 |
| GAAUGUCCCUGCUCCACAATT against SNAI1 | 0.0196 |
| GAGACAAAUUUGGGCCUUATT against HSF4 | 0.926 |
| CGACACCAGGAGUACCUCUTT against IKBKE | 0.122 |
| CCAGGCCCAUUCUACAAUATT against PEAR1 | 0.071 |
| GGUUAUCGACGACAGCAGATT against AGAP3 | 0.554 |
| GAAGGGCUCUUUCACAGCUTT against ADAMTS13 | -0.276 |

From PubChem BioAssay AID1347426 (Functional Genomics Laboratory (NCATS/FGL), 2020)
